Experimental data reported in PubChem BioAssay AID642 (Vanderbilt High Throughput Screening Facility, 2007).
Out of some 2,200 compounds screened, about 2,000 (91%) were called active.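 Rule for the calls: active = luminescence in either of two replicates above the same-plate mean plus 3 SD of the low-dose dopamine control; inactive = the rest.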 So high a share suggests a set chosen from earlier hits. A selection follows.

These molecules were tested against D(1A) dopamine receptor (Homo sapiens) (UniProt P21728) (assay: potentiation of dopamine EC30 D1 response – cell-based, HEK293 D1, CRE-luciferase, duplicate, confirmation (AID 642)). Conditions: at 10 µM, hits give high values.
D(1A) dopamine receptor (Homo sapiens), sequence (P21728 whole entry, looked up): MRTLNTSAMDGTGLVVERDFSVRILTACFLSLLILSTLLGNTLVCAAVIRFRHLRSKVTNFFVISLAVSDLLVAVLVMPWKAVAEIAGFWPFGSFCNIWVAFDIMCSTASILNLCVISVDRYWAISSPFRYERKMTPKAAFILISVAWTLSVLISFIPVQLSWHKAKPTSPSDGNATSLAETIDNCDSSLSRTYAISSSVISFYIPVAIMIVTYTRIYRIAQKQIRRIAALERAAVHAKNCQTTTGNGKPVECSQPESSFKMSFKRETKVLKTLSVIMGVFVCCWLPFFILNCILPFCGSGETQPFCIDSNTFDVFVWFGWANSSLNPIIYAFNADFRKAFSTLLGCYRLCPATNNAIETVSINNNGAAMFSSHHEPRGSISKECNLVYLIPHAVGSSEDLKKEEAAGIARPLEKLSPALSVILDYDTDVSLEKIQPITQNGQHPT
`CCC(=NCc1ccco1)c1c(O)n(Cc2ccccc2)c(=O)[nH]c1=O` was tested, and the luminescence was 18900 (active).
